Experimental data published in ChEMBL document CHEMBL3988442, “University of Dundee, Small-Polar-MMV Screening Library” (2021).

Molecular target: T1, Methionyl-tRNA synthetase, putative (Leishmania donovani (strain BPK282A1)) (UniProt E9BF75)
T1 sequence (whole entry): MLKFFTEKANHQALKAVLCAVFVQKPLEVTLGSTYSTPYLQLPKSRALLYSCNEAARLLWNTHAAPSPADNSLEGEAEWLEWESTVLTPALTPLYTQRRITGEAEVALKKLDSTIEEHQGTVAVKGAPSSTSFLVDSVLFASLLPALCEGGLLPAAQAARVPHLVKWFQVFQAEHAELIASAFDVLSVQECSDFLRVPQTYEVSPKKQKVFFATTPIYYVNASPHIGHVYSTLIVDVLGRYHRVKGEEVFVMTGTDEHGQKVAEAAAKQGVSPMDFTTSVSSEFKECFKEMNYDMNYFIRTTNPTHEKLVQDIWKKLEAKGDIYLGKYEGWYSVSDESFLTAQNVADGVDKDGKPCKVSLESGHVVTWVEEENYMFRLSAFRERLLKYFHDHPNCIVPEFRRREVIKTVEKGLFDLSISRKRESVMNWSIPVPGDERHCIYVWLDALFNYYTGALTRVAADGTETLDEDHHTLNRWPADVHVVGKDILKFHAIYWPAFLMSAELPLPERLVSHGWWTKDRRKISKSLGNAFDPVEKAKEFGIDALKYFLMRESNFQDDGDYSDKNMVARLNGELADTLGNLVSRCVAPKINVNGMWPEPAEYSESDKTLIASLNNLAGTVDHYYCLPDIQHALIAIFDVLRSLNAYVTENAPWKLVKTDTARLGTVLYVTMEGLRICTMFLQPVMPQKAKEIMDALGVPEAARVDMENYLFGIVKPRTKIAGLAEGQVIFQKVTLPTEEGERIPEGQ
Test: Leishmania donovani Methionine tRNA synthetase (LdMetRS):v7. Dose response assay
Format: functional
Design: conc 80 nM, time 150 minutes

Fc1cccc(OCc2cnc[nH]2)c1Oc1ccc(Cl)cc1
PXC50 (MAX_EFFECT 12.57995736): < 4
PXC50 (MAX_EFFECT 14.69979296): < 4

CCc1nc(NCCCOC)c2c3c(sc2n1)CCC3
PXC50 (MAX_EFFECT 10.43256997): < 4
PXC50 (MAX_EFFECT 14.35768262): < 4

Cc1nc(NCC(C)(C)O)c2c3c(sc2n1)CCCC3
PXC50 (MAX_EFFECT 11.84210526): < 4
PXC50 (MAX_EFFECT 12.5): < 4

OC1CN(c2nc(C3CC3)nc3sc4c(c23)CCCC4)C1
PXC50 (MAX_EFFECT 6.914893617): < 4
PXC50 (MAX_EFFECT 8.808290155): < 4

Cc1cc(C)n(-c2nc(N(C)C)c3c4c(sc3n2)CCCC4)n1
PXC50 (BOTTOM 3.265302341, HILLSLOPE 1.809282706, MAX_EFFECT 78.125, TOP 100.0): 4.28
PXC50 (BOTTOM 6.620107204, HILLSLOPE 2.145601955, MAX_EFFECT 79.8245614, TOP 100.0): 4.28

FC(F)(F)c1nc(N2CCCCCC2)nc2c1CCCCC2
PXC50 (MAX_EFFECT 4.325699746): < 4
PXC50 (MAX_EFFECT 5.793450882): < 4

CN(CC1CC1)c1ccc2ccc(C(=O)NC3CCCCC3)cn12
PXC50 (BOTTOM 1.124026448, HILLSLOPE 1.465093934, MAX_EFFECT 59.86394558, TOP 70.1166241): 4.49
PXC50 (BOTTOM 5.503846383, HILLSLOPE 1.186903167, MAX_EFFECT 58.31775701, TOP 100.0): 4.05

Cc1nc(N(C)C)c2c3c(sc2n1)CCCC3
PXC50 (MAX_EFFECT 4.166666667): < 4
PXC50 (MAX_EFFECT 4.385964912): < 4

COCCNC(=O)c1ccc2ccc(N3CCN(CC4CC4)CC3)n2c1
PXC50 (BOTTOM 5.874206897, HILLSLOPE 1.640597442, MAX_EFFECT 51.96261682, TOP 70.05301325): 4.26
PXC50 (MAX_EFFECT 46.71201814): < 4

CS(=O)(=O)N1CCN(c2ccc3ccc(C(=O)NCCN4CCOCC4)cn23)CC1
PXC50 (BOTTOM 1.032447983, HILLSLOPE 3.01577023, MAX_EFFECT 61.72248804, TOP 62.04525005): 4.88
PXC50 (BOTTOM -0.949038422, HILLSLOPE 2.220287811, MAX_EFFECT 68.73857404, TOP 70.86130279): 4.83

Cn1ccnc1CN1CCC(F)(F)C2(CCN(c3cnccn3)C2)C1 (stereo not given)
PXC50 (MAX_EFFECT 2.816901408): < 4
PXC50 (MAX_EFFECT 9.074074074): < 4

CCc1nc(N2CCC(C(=O)O)CC2)c2c3c(sc2n1)CCC3
PXC50 (MAX_EFFECT 11.47540984): < 4
PXC50 (MAX_EFFECT 12.29946524): < 4

CS(=O)(=O)N1CCN(c2ccc3ccc(C(=O)NCCN4CCS(=O)(=O)CC4)cn23)CC1
PXC50 (BOTTOM 1.003127248, HILLSLOPE 2.200420441, MAX_EFFECT 73.49177331, TOP 74.60069177): 4.88
PXC50 (BOTTOM 1.050104582, HILLSLOPE 2.645513549, MAX_EFFECT 70.81339713, TOP 67.22785398): 4.94

O=c1nc(NCCCNCc2cc(Br)cc(Br)c2)[nH]c2ccsc12
PXC50 (BOTTOM 2.299047881, HILLSLOPE 2.649797199, MAX_EFFECT 103.7296037, TOP 100.0081261): 6.16
PXC50 (BOTTOM 10.20336465, HILLSLOPE 2.013529983, MAX_EFFECT 101.8604651, TOP 99.90152213): 6.19

CNc1nc(CN2CCOCC2)nc2sc3c(c12)CCC(C)C3 (stereo not given)
PXC50 (MAX_EFFECT 4.668304668): < 4
PXC50 (MAX_EFFECT 7.035175879): < 4

COCCN(Cc1sccc1C)c1nc(C)nc2sccc12
PXC50 (MAX_EFFECT 12.79373368): < 4
PXC50 (MAX_EFFECT 17.23237598): < 4

CC(C)NC(=O)c1ccc2ccc(N3CCN(S(C)(=O)=O)CC3)n2c1
PXC50 (BOTTOM 1.200641937, HILLSLOPE 2.342552546, MAX_EFFECT 57.54716981, TOP 55.68048652): 4.88
PXC50 (BOTTOM 2.289724742, HILLSLOPE 1.802731874, MAX_EFFECT 51.59817352, TOP 52.80479707): 4.95

O=C(NCC1(O)CCCCC1)c1cc(=O)c2cc(F)cc(O)c2o1
PXC50 (MAX_EFFECT 3.03030303): < 4
PXC50 (MAX_EFFECT 5.182341651): < 4

CC(=O)N1CCN(C(=O)c2ccc3ccc(N4CCN(S(C)(=O)=O)CC4)n3c2)CC1
PXC50 (BOTTOM 3.542001412, HILLSLOPE 2.454286416, MAX_EFFECT 62.83018868, TOP 64.11209582): 4.91
PXC50 (BOTTOM 3.854741042, HILLSLOPE 2.302398718, MAX_EFFECT 55.70776256, TOP 55.14895524): 4.97

Cc1nc(N2CC(N3CCCCC3C)C2)c2ccsc2n1 (stereo not given)
PXC50 (MAX_EFFECT 5.319148936): < 4
PXC50 (MAX_EFFECT 5.699481865): < 4

CN(C)CCNC(=O)c1ccc2ccc(N(C)CC3CC3)n2c1
PXC50 (MAX_EFFECT 42.17687075): < 4
PXC50 (MAX_EFFECT 43.73831776): < 4

Cc1cc(C)n(-c2nc(NC3CCCC3)c3c4c(sc3n2)CCCC4)n1
PXC50 (MAX_EFFECT 22.91666667): < 4
PXC50 (MAX_EFFECT 34.21052632): < 4

Cc1nc(N2CCC(O)CC2)c2c(-c3cccs3)csc2n1
PXC50 (MAX_EFFECT 8.905852417): < 4
PXC50 (MAX_EFFECT 9.319899244): < 4

Nc1nc(CSc2ccccn2)nc2sc3c(c12)CCCC3
PXC50 (MAX_EFFECT 37.33333333): < 4
PXC50 (MAX_EFFECT 37.56613757): < 4

CCOC(=O)N1CCN(c2nc(-n3nc(C)cc3C)nc3sc4c(c23)CCCC4)CC1
PXC50 (MAX_EFFECT 10.41666667): < 4
PXC50 (MAX_EFFECT 12.71929825): < 4

CCN(CCO)c1nc(-c2ccsc2)nc2sc3c(c12)CCCC3
PXC50 (MAX_EFFECT 43.2): < 4
PXC50 (MAX_EFFECT 48.67724868): < 4

Nc1noc2ccc(-c3cnc4ccc(NCCN5CCC(F)(F)CC5)nn34)cc12
PXC50 (MAX_EFFECT 10.96491228): < 4
PXC50 (MAX_EFFECT 13.23155216): < 4

Fc1ccc(CN2CCC(F)(F)C3(CCN(c4cnccn4)C3)C2)cc1 (stereo not given)
PXC50 (MAX_EFFECT 10.88435374): < 4
PXC50 (MAX_EFFECT 11.21495327): < 4

Nc1noc2ccc(-c3cnc4ccc(NCC5CC5)nn34)cc12
PXC50 (MAX_EFFECT 32.56997455): < 4
PXC50 (MAX_EFFECT 37.71929825): < 4

Cc1nc(NCc2cccnc2)c2c3c(sc2n1)CCC3
PXC50 (MAX_EFFECT 6.361323155): < 4
PXC50 (MAX_EFFECT 13.85390428): < 4
